Marburg entry inh – inhibitors of Marburg virus binding or cell entry | Marburg virus pseudotyped entry inhibition, cell reporter | Potency, µM (doses to about 37.8 µM), actives largely listed as inhibitors | hit rate 1.8% among 300,000; calls by dose curve; tested in HEK293 cells
HCMV inh – blocks human cytomegalovirus replication; HFF cells, HCMV-luciferase reporter, 72 h; hits give low values; activity change, negative = inhibition, % at 57.5 µM; hit rate 4.5% among 410,000; AID 1259415; in the data active = activity change below about -60%; inconclusive = no clear call, values can overlap the other calls; inactive = above about -39%
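After 16 h attachment at 37C, HFF cells received test compound and HCMV-luciferase (1 PFU/cell); reporter luminescence read 72 h later, data normalized against buffer-only and known inhibitor Salinomycin.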
Lassa entry inh – Lassa virus entry inhibition. Potency, µM (doses to about 37.9 µM), usual class: inhibitors. Lassa virus pseudotype entry inhibition, cell reporter. hit rate 1.2% among 300,000; calls by dose curve; tested in HEK293 cells; also: nearly all actives have a fitted effect of over 50% in size
Vaccinia Venus – inhibitors of vaccinia virus (Venus reporter); Vaccinia virus Venus reporter expression, fluorescence; Potency, µM (top dose mostly 36.5 µM), most hits filed as inhibitors; hit rate 0.46% among 330,000; AID 720580; calls by dose curve; tested in A549 cells; also: nearly all actives have a fitted effect of over 30% in size
Vaccinia mCherry – vaccinia inhibition (mCherry reporter) | Vaccinia virus mCherry reporter infection, fluorescence | Potency, µM (highest dose often 36.5 µM), actives largely listed as inhibitors | hit rate 0.63% among 310,000 | AID 720579; calls by dose curve; tested in A549 cells; also: nearly all actives have a fitted effect of over 35% in size
FMDV antiviral – blocks foot and mouth disease virus. FMDV antiviral cell-based qHTS. Potency, µM (titrated, usually from 57.9 µM), actives largely listed as inhibitors. AID 1159524. hit rate 1.2% among 410,000; calls by dose curve; tested in HEK293T cells; also: read-out not given here; nearly all actives have a fitted effect of over 45% in size
A number is an active result; – = inactive; ? = inconclusive; · = no result given; [ ] = dose if it differs, or a comment. Rows were chosen to be rich in hits. Some 6.5% of all compounds tested hit in one or more screens of this group.

SMILES	Marburg entry inh	HCMV inh	Lassa entry inh	Vaccinia Venus	Vaccinia mCherry	FMDV antiviral
Cc1cnc(NC(=O)CN2CCN(c3ccccn3)CC2)s1	–	-96.9	–	?	?	–
N#Cc1c(NC(=O)c2ccc(Cn3cc(Br)cn3)o2)sc2c1CCCCCC2	?	-99	–	·	·	?
O=S(=O)(Cc1nnnn1-c1ccc(Br)cc1)c1ccccc1	·	–	·	–	–	–
CC(=O)c1cccc(NC(=O)c2ccccc2OCc2ccc(F)cc2)c1	?	–	–	–	–	–
Cc1ccc(C(=O)Nc2nc(C)c(C(=O)Nc3ccc4c(c3)CCC4)s2)cc1	1.1µM	?	?	–	–	–
CCN(CC)S(=O)(=O)c1ccc2[nH]cc(C(=O)NCCC3=CCCCC3)c(=O)c2c1	11µM	-83	1.3µM	?	·	14µM
Cc1c(NC(=O)C(C)Sc2nc(N)cc(=O)[nH]2)c(=O)n(-c2ccccc2)n1C (stereo unspecified)	·	-63	·	·	·	–
COC(=O)c1c(SCC(=O)Nc2cccc(C(F)(F)F)c2)[nH]c2ccccc2c1=O	·	–	–	–	?	–
CCOC(=O)c1[nH]c(C)c(CCC(=O)Nc2ccc(C)cc2Cl)c1C	·	–	–	–	–	–
O=S(=O)(c1ccc2c(c1)OCCO2)N1CCN(c2nc(-c3cccs3)nc3ccccc23)CC1	·	·	·	–	–	·
COc1cccc(C(=O)Nc2ccccc2C(=O)OCc2cc(=O)n3c4c(sc3n2)CCCC4)c1	·	–	–	–	–	–
O=C(NCc1ccccn1)c1cnn(-c2nccc(-c3cc4ccccc4o3)n2)c1C1CC1	·	·	·	–	–	–
COc1ccc2cc3cc(C(=O)NC4CC4)sc3nc2c1	·	–	·	·	·	15.8µM
O=C(CC1Oc2ccccc2NC1=O)NCc1ccccc1 (stereo unspecified)	·	–	·	–	–	–
Cc1ccc(NS(=O)(=O)c2ccc3c(c2)CC(C)N3C(=O)C2CCC2)cc1Cl (stereo unspecified)	·	-76	–	–	–	–
CN1C(=O)C(C)(C(Nc2ccccc2)c2ccccc2)c2ccccc21 (stereo unspecified)	·	–	·	·	·	·
CCN(CC)S(=O)(=O)c1ccc2c(c1)N(CC(=O)N1CCN(c3cc(Cl)ccc3C)CC1)C(=O)CO2	·	–	?	–	–	?
O=C1CCCc2nc(N3CCN(c4ccccc4)CC3)ncc21	?	–	?	·	·	–
O=C(NCc1ccccc1)C1C(c2ccc3c(c2)OCO3)=Nc2ccccc2N1C(=O)c1ccco1 (stereo unspecified)	·	-62	·	–	?	–
Cc1ccc(NC(=O)/C=C/c2ccco2)nc1	7.08µM	-63.1	?	?	?	–
N#Cc1c(NC(=O)CSc2nc(N)cc(=O)[nH]2)sc2c1CCCC2	10µM	–	?	–	–	?
COc1ccc(CNc2ncnc3cc(Cl)ccc23)cc1OC	?	-70	?	–	–	?
COc1ccc(CN2CCC(n3cc(C(=O)N4CCCC4)nn3)CC2)c(OC)c1C	·	·	·	–	–	–
CCC(=O)NC(c1cccc([N+](=O)[O-])c1)c1c(OC(C)=O)ccc2ccccc12 (stereo unspecified)	?	–	?	–	·	?
Oc1ccc(C[C@H]2CN([C@@H](Cc3ccc(O)cc3)CN3CCC[C@@H]3CN3C(=S)NC[C@@H]3Cc3ccccc3)C(=S)N2CC2CCCCCC2)cc1	·	-97	·	?	?	–
SMILES	Marburg entry inh	HCMV inh	Lassa entry inh	Vaccinia Venus	Vaccinia mCherry	FMDV antiviral
Cc1cc(=O)c(C(=O)NCCCc2ccncc2)c2n1-c1ccccc1SC(c1cccs1)C2 (stereo unspecified)	·	·	·	–	–	–
Nc1ncnc2c1ncn2C1CCCC1	?	–	–	–	–	–
Oc1c(C(Nc2cccc(C(F)(F)F)c2)c2cccnc2)ccc2cccnc12 (stereo unspecified)	?	–	?	–	–	–
O=C(NC(=S)N(CCc1ccccc1)CCc1ccccc1)c1ccco1	?	–	8.9µM	–	–	–
CC#CCN1C(=O)N(C)C(c2ccccc2)C(C(=O)OC)=C1C (stereo unspecified)	–	·	·	·	·	·
Cn1nnnc1Sc1ncnc2scc(-c3cc4ccccc4o3)c12	·	-100	·	·	·	18µM
COc1ccc(CN(C)Cc2nc3scc(-c4ccccc4)c3c(=O)[nH]2)cc1OC	?	-60	–	–	–	?
COc1cccc(/C=C2/Sc3ccc(C(=O)NCCN4CCCCCC4)cc3NC2=O)c1	·	-70	·	·	·	–
CN(C)c1ccc(/C=N\Nc2ccc([N+](=O)[O-])cc2[N+](=O)[O-])cc1Br	·	·	·	–	–	·
COc1ccc(Oc2ccc(NC(=O)c3ccccc3C)cc2)cc1	–	-85	?	–	–	–
CCCCCCCCNC(=O)CC(NS(=O)(=O)c1ccc(NC(C)=O)cc1)C(C)C (stereo unspecified)	–	–	2.1µM	–	–	–
N#Cc1c(-n2ncnc2-c2ccccc2C(F)(F)F)sc2c1CCCCC2	·	-69.0	?	–	–	0.355µM
CC(C)C[C@@H](CN1CCC[C@@H]1CN1C(=S)NC[C@@H]1Cc1ccc(O)cc1)N1C[C@H](Cc2ccc(O)cc2)N(CC2CCCCC2)C1=S	·	-100	·	–	–	–
COc1ccc(CCNC(=O)c2ccc(CNS(=O)(=O)c3cc(C)ccc3C)cc2)cc1OC	10µM	?	?	?	·	20µM
CC(OC(=O)c1ccccc1OCCOc1ccccc1)C(=O)Nc1ccc(Br)cc1 (stereo unspecified)	·	·	·	–	–	·
COc1cc2c(cc1OC)C(C)N(C(C)=O)CC2 (stereo unspecified)	–	–	–	–	–	·
CN(C(=O)COc1cc(=O)n(C)c2ccccc12)c1ccc(Cl)cc1	·	–	·	–	–	–
CC(C(=O)Nc1ccccc1)N1CCN(c2ccccn2)CC1 (stereo unspecified)	·	–	·	·	·	–
C[C@@H]1CN([C@@H](C)CO)C(=O)CCCn2cc(nn2)CO[C@H]1CN(C)C(=O)Cc1ccccc1	·	–	·	·	·	·
CCc1nnc2c3ccccc3nc(N3CCN(c4cc(Cl)ccc4C)CC3)n12	·	–	–	–	–	–
CCc1ccc(CN2CCC(n3nccc3NC(=O)c3ccccc3Cl)CC2)cc1	?	–	?	–	–	32µM
CCOC(=O)N/N=C/c1ccccc1-c1cc(OC)ccc1OC	–	·	·	·	·	·
Cc1cc(Br)ccc1NC(=O)CSc1c2c(nc3ccccc13)CCC2	?	-95	–	–	–	?
CN1OC(C)(CC(=O)NCCc2ccccc2)N=C1c1ccccc1F (stereo unspecified)	·	–	·	·	·	·
CN1CCCCC1C(=O)N1CCC(Oc2cccc(CN3CCN(c4ccccn4)CC3)c2)CC1 (stereo unspecified)	·	·	·	–	–	–
SMILES	Marburg entry inh	HCMV inh	Lassa entry inh	Vaccinia Venus	Vaccinia mCherry	FMDV antiviral
Cc1c([N+](=O)[O-])cnc(Sc2ccccc2)c1[N+](=O)[O-]	·	-99	·	·	·	22µM
COc1ccc(C(=O)CCc2ccc(OC)c(OC)c2)cc1	?	-80	–	–	–	–
O=C(Nc1nc(-c2ccccc2)cs1)C1CCCN(S(=O)(=O)c2ccccc2)C1 (stereo unspecified)	8.2µM	?	10µM	–	?	10µM
CN(C)C(=O)NC1c2ccccc2-c2ccccc21	·	–	·	·	·	–
Nc1nc(N)nc(-c2cc(F)ccc2O)n1	·	–	·	10µM	?	–
CC(Sc1ncnc2sccc12)C(=O)Nc1ccc(S(N)(=O)=O)cc1 (stereo unspecified)	?	–	–	?	11.2µM	–

Assay outcomes (PubChem)
